Screen size: about 310,000 compounds; about 14,000 (4.5%) showed an effect of 50% or more. Effects have a minus sign here. Only a selection was taken, and strong results are over-represented in it overall.
Target: human ether-à-go-go-related gene (hERG) potassium channel (human, UniProt Q12809)
Test: primary screen, population patch clamp on CHO cells stably expressing hERG; higher = less effect of the substance
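Further: peak tail current of the secondary pulse compared with the same well before compound.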

human ether-à-go-go-related gene (hERG) potassium channel, sequence (Q12809 whole entry, looked up): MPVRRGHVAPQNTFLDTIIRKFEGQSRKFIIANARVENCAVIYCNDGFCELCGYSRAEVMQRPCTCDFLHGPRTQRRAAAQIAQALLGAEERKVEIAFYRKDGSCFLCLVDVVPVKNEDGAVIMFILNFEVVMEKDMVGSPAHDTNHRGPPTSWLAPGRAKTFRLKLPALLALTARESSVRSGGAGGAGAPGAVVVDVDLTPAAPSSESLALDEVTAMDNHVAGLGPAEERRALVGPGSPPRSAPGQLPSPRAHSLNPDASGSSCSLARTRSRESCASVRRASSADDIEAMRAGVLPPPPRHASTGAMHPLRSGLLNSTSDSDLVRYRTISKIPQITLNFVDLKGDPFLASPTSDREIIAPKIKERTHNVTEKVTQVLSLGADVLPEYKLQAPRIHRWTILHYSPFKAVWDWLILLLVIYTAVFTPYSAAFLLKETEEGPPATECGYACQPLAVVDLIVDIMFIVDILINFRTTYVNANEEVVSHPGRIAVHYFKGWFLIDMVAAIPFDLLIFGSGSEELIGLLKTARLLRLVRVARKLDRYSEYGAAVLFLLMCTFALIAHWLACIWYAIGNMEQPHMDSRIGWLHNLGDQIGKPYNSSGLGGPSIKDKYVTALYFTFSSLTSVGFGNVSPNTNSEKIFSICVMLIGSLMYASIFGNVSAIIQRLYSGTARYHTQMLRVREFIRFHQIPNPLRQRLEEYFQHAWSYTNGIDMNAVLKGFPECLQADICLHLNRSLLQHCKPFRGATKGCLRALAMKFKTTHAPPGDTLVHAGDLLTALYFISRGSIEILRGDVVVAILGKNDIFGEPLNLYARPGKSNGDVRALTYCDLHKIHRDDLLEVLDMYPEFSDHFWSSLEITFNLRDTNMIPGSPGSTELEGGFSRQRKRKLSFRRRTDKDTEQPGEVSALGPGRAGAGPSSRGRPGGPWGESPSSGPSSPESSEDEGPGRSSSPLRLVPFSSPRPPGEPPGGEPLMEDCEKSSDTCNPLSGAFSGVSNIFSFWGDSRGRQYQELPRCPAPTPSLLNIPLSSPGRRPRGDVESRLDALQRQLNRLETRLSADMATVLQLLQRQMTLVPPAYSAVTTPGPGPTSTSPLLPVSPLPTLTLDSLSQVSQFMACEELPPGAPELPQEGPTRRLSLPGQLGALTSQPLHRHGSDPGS

Compared with `CC(=O)Nc1ccc(S(=O)(=O)NCCc2c[nH]c3ccc(C)cc23)cc1`, `Cc1ccc(S(=O)(=O)NCC(=O)N/N=C/c2ccc(Cl)cc2)cc1` is lower in “hERG current change (%, negative = inhibition) at 10uM” value: 26.2% for the first, -3.55% for the second.

First: CS(=O)(=O)N(Cc1ccccc1)c1ccc(C(=O)Nc2cccnc2)cc1
Second: COc1cccc(NC(=S)N(Cc2ccc(Cl)cc2)Cc2ccc(C(=O)O)cc2)c1
The “hERG current change (%, negative = inhibition) at 10uM” value of the first is lower: -5.96% for the first, 25.6% for the second.

Compared with `CN1CCN(S(=O)(=O)c2ccc(NC(=S)NC(=O)C(C)(C)C)cc2)CC1`, `CCOc1ccc(NS(=O)(=O)c2ccc(C(=O)N3CCN(C(C)=O)CC3)cc2)cc1` is higher in “hERG current change (%, negative = inhibition) at 10uM” value: 1.03% for the first, 26.6% for the second.

Compared with `Cc1nn(S(=O)(=O)c2cccc([N+](=O)[O-])c2)c(C)c1Br`, `O=C(CCCN1C(=O)/C(=C/c2cccs2)SC1=S)Nc1cc([N+](=O)[O-])ccc1O` is higher in “hERG current change (%, negative = inhibition) at 10uM” value: 10.7% for the first, 21.1% for the second.

First: CC(C)(C)NC(=O)C(c1ccc(O)cc1)N(C(=O)CCC(=O)Nc1nccs1)c1cccc(F)c1 (stereo not shown)
Second: O=C(NC1CCCCC1)C(c1ccc2ncccc2c1)N(Cc1ccc(F)cc1)C(=O)c1cccs1 (stereo not shown)
The “hERG current change (%, negative = inhibition) at 10uM” value of the first is higher: 16.8% for the first, -22% for the second.

Compared with `O=C(O)CC(NC(=O)c1ccco1)c1ccco1` (stereo not shown), `O=C(NCCO)/C(=C/c1ccc2c(c1)OCO2)NC(=O)c1ccc(Br)cc1` is lower in “hERG current change (%, negative = inhibition) at 10uM” value: 17.4% for the first, -69.5% for the second.

Compared with `CSc1sc(-c2nnc(SCC(=O)Nc3ccccc3)n2C)c2c1C=CCC2`, `CSc1sc(-c2nnc(SCC(=O)Nc3ccc(Cl)cc3)n2C)c2c1C=CCC2` is higher in “hERG current change (%, negative = inhibition) at 10uM” value: -2.35% for the first, 10.5% for the second.

Compared with `CSc1sc(-c2n[nH]c(=S)n2C)c2c1C=CCC2`, `CCOC(=O)c1csc(NC(=O)CN2CCN(C)CC2)n1` is higher in “hERG current change (%, negative = inhibition) at 10uM” value: -56.8% for the first, 19% for the second.

Compared with `Cc1cccc(C(=O)NN2S(=O)(=O)c3ccccc3S2(=O)=O)c1`, `COc1ccc(C(=O)N=C2SC3CS(=O)(=O)CC3N2Cc2ccccc2)cc1OC` (stereo not shown) is lower in “hERG current change (%, negative = inhibition) at 10uM” value: 18.2% for the first, 13.3% for the second.

Going from `O=C(NCCC1=CCCCC1)c1cc(-c2ccccn2)nc2ccccc12` to `O=C(NC1CCCCC1)C(c1ccc2ncccc2c1)N(Cc1ccccc1)C(=O)c1cccs1` (stereo not shown), the “hERG current change (%, negative = inhibition) at 10uM” value falls from 8.77% to -60.4%.

Going from `COCCCNC(=O)C1CCN(S(=O)(=O)N(CC(C)C)CC(C)C)CC1` to `COCCNC(=O)Cn1cc(C(=S)N2CCCCC2)c2ccccc21`, the “hERG current change (%, negative = inhibition) at 10uM” value rises from 13.4% to 18.7%.

Compared with `O=C(N/N=C/c1ccc2c(c1)OCO2)/C(=C/c1ccc2c(c1)OCO2)NC(=O)c1ccccc1`, `O=C(NCCO)/C(=C\c1ccc2c(c1)OCO2)NC(=O)c1ccc(Br)cc1` is lower in “hERG current change (%, negative = inhibition) at 10uM” value: -20.7% for the first, -51.9% for the second.

Compared with `CC(=O)N/C(=C/c1ccc2c(c1)OCO2)C(=O)NCCCO`, `CC(=O)N/C(=C/c1ccc2c(c1)OCO2)C(=O)NCCO` is lower in “hERG current change (%, negative = inhibition) at 10uM” value: 23.3% for the first, 9.66% for the second.

Compared with `O=C(OCc1cc(Cl)ccc1OC(F)F)c1cncc(Br)c1`, `CCOC(=O)c1c(C)[nH]c(C(=O)COC(=O)/C=C/c2ccc(O)c(OC)c2)c1C` is lower in “hERG current change (%, negative = inhibition) at 10uM” value: 5.33% for the first, 2.87% for the second.

First: Cc1ccccc1-n1nc(C)c2c1N=C1C(Cl)=CC(Cl)=CN1C2c1ccc(C(=O)O)cc1 (stereo not shown)
Second: Fc1ccc(C2c3cccn3CCN2C(=S)Nc2cccc(F)c2)cc1 (stereo not shown)
The “hERG current change (%, negative = inhibition) at 10uM” value of the first is higher: 11.9% for the first, 6.02% for the second.

Compared with `CCOc1cc(N2CCOCC2)c(OCC)cc1NC(=O)CN1CCc2ccccc2C1`, `CCCCCc1cc(=O)oc2c(C(CCN3CCN(c4ccccc4)CC3)c3ccc4c(c3)OCO4)c(OC)cc(OC)c12` (stereo not shown) is higher in “hERG current change (%, negative = inhibition) at 10uM” value: 2.76% for the first, 18.7% for the second.

Compared with `COc1ccc2[nH]c(C)c(CCNC(=S)Nc3cccc(C)c3C)c2c1`, `CCCCCc1cc(=O)oc2c(C(CCN(CC)CC)c3ccc(OC)cc3)c(OC)cc(OC)c12` (stereo not shown) is lower in “hERG current change (%, negative = inhibition) at 10uM” value: 15.9% for the first, -55.2% for the second.

Going from `O=C(CN1CCCCCC1)NCCN1C(=O)S/C(=C\c2ccccc2Cl)C1=O` to `COc1ccccc1C(=O)NCCC(=O)N1CCCCCCC1`, the “hERG current change (%, negative = inhibition) at 10uM” value rises from -9.34% to 4.61%.

Compared with `CC1CN(C(c2cccs2)c2sc3ncnn3c2O)CC(C)O1` (stereo not shown), `O=C(NC1CCCCC1)C(c1cccs1)N(Cc1cccs1)C(=O)c1cccs1` (stereo not shown) is lower in “hERG current change (%, negative = inhibition) at 10uM” value: 19.5% for the first, -12.2% for the second.

Going from `COc1ccc(CN(C(=O)c2cccs2)C(C(=O)NC2CCCCC2)c2ccc3ncccc3c2)cc1` (stereo not shown) to `O=C(NC1CCCCC1)C(c1ccc2ncccc2c1)N(Cc1cccs1)C(=O)c1cccs1` (stereo not shown), the “hERG current change (%, negative = inhibition) at 10uM” value falls from -47.9% to -51.3%.

Going from `O=C(NC1CCCCC1)C(c1ccc2ncccc2c1)N(Cc1ccc2c(c1)OCO2)C(=O)c1cccs1` (stereo not shown) to `CCCCCc1cc(=O)oc2c(C(CCN3CCCCC3)c3ccc4c(c3)OCO4)c(OC)cc(OC)c12` (stereo not shown), the “hERG current change (%, negative = inhibition) at 10uM” value falls from -37.1% to -54.3%.

Compared with `CCOCC(=O)Nc1nnc(SCCOC)s1`, `CCN(CC)CCC(c1ccc(N(C)C)cc1)c1c(OC)cc(OC)c2ccc(=O)oc12` (stereo not shown) is lower in “hERG current change (%, negative = inhibition) at 10uM” value: -0.419% for the first, -11.7% for the second.

Going from `O=C(C1CCC(Cn2c(=O)[nH]c3ccccc3c2=O)CC1)N1CCN(c2ccccc2)CC1` (stereo not shown) to `CCCCCc1cc(=O)oc2c(C(CCN3CCN(c4ccccc4)CC3)c3ccc(N(C)C)cc3)c(OC)cc(OC)c12` (stereo not shown), the “hERG current change (%, negative = inhibition) at 10uM” value falls from 6.47% to 5.51%.

Compared with `CCCCCc1cc(=O)oc2c(C(CCN3CCCCC3)c3ccc(OC)cc3)c(OC)cc(OC)c12` (stereo not shown), `CCCCCc1cc(=O)oc2c(C(CCN3CCCC(C)C3)c3ccc(OC)cc3)c(OC)cc(OC)c12` (stereo not shown) is higher in “hERG current change (%, negative = inhibition) at 10uM” value: -59.1% for the first, -27.8% for the second.

Compared with `CCCCCc1cc(=O)oc2c(C(CCN3CCCC(C)C3)c3ccc(N(C)C)cc3)c(OC)cc(OC)c12` (stereo not shown), `CCCCCc1cc(=O)oc2c(C(CCN3CCCC3)c3ccc(N(C)C)cc3)c(OC)cc(OC)c12` (stereo not shown) is lower in “hERG current change (%, negative = inhibition) at 10uM” value: 6.65% for the first, -57.5% for the second.

Compared with `CCCCCc1cc(=O)oc2c(C(CCN(CC)CC)c3ccc(N(C)C)cc3)c(OC)cc(OC)c12` (stereo not shown), `CCCCCc1cc(=O)oc2c(C(CCN3CCCC(C)C3)c3ccc4c(c3)OCO4)c(OC)cc(OC)c12` (stereo not shown) is higher in “hERG current change (%, negative = inhibition) at 10uM” value: -33.6% for the first, -7.33% for the second.
